High-throughput results (PubChem BioAssay)
An excerpt weighted towards active compounds, which were near 0.81% of everything screened.
Bim-Bcl-XL: inhibitors of Bim-Bcl-XL interaction, human; Q07817; hit rate 0.04% among 190,000; inhibition, % at 10 µM; Bim peptide-Bcl-XL binding, bead flow cytometry, fluorescence; AID 1007
Bfl-1 Bim block: inhibitors of Bim-Bfl-1 interaction, human; hit rate 0.12% among 190,000; Q16548; AID 1008; inhibition, % at 10 µM; Bead-based flow cytometry, Bim-Bfl-1 binding inhibition;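 further: 0% = wells without compound plus tracer and 100% = blocker peptide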
Bim-Bcl-B: disrupts Bim peptide binding to human Bcl-B; bead-based flow cytometry; Q9HD36; inhibition, % at 10 µM; AID 951; hit rate 0.073% among 190,000;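 further: 0% = tracer peptide without compound and 100% = reference inhibitor peptide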
Target sequence (Q9HD36 whole entry, looked up): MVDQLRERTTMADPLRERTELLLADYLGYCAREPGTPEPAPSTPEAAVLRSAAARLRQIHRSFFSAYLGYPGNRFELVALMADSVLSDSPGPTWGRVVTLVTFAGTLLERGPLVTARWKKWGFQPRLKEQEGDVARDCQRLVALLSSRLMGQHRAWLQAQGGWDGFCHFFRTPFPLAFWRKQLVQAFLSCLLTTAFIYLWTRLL
Bim-Bcl-W: human Bim-Bcl-W interaction inhibition; Q92843; bead-based flow cytometry, Bim peptide-Bcl-W binding; inhibition, % at 10 µM; hit rate 0.02% among 190,000;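 further: 0% = bound tracer without compound and 100% = peptide blocker; higher means less fluorescent Bim peptide bound to Bcl-W beads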
Target sequence (Q92843 whole entry, looked up): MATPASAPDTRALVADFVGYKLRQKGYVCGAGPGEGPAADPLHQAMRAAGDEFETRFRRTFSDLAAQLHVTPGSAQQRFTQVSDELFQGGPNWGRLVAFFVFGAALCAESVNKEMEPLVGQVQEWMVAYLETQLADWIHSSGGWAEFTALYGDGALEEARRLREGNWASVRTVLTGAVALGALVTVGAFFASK
BCLXL inh: inhibitors of human Bcl-xL; hit rate 0.7% among 320,000; inhibition, % at 10.9 µM; GST-Bcl-xL / FITC-Bim BH3 peptide fluorescence polarization;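 active means inhibition above the mean of all tested compounds plus 3 SD, cutoff set per campaign, cut at about 30% in these data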;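 further: 0% = DMSO wells and 100% = unlabeled Bim-BH3 peptide competitor; inhibitors lower millipolarization by displacing the labeled peptide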
Bim-Bcl-2: inhibitors of Bim-Bcl-2 interaction, human; P10415; Bead-based flow cytometry, Bim peptide-Bcl-2 binding; inhibition, % at 10 µM; hit rate 0.06% among 190,000; AID 950; in the data active means inhibition above about 40%;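 further: 0% = no compound wells with probe peptide and 100% = reference peptide inhibitor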
The depositor's hits bear a star; nt = no result given; + = active, no number. Unless noted, no stated cut-off is given here; in the data, active means inhibition above about 40%.

SMILES | Bim-Bcl-XL | Bfl-1 Bim block | Bim-Bcl-B | Bim-Bcl-W | BCLXL inh | Bim-Bcl-2
CCN1C(c2ccccc2)C(C)C(=O)C(C)C1c1ccccc1 (configuration not stated) | -3.0 | -12.0 | -2.0 | -2.0 | 4.1 | -3.0
Cn1ncc(N=Cc2c(O)ccc3ccccc23)c1C(=O)Nc1cccc(Cl)c1 | 1.0 | 8.0 | -7.0 | 3.0 | 31.1* | 3.0
O=C(Cn1ncc2c([nH]c3ccccc32)c1=O)N1CCN(c2ccc(F)cc2)CC1 | nt | nt | nt | nt | -0.5 | nt
CCOc1ccc(/C=C2\CCCc3c2nc2ccccc2c3C(=O)O)cc1OC | nt | nt | nt | nt | 176.4* | nt
Cc1ccc(C2C=C(c3ccccc3)Nc3ncnn32)cc1 (configuration not stated) | nt | nt | nt | nt | 24.1 | nt
Cc1cc(-n2c(C)c3c(C)nnc(C)c3c2C)ccc1N | nt | nt | nt | nt | 6.7 | nt
CCN(CC)CCCNc1nc(SC)nc2sc3c(c12)CCN(C)C3 | nt | nt | nt | nt | 70.6* | nt
O=C1C(=O)N(c2ccccn2)C(c2cccc(F)c2)/C1=C(/O)c1ccccc1 (configuration not stated) | nt | nt | nt | nt | 6.2 | nt
CC1=Nc2ccccc2/C1=C\c1nc(-c2ccc(F)cc2)oc1O | -1.0 | -12.0 | -8.0 | 2.0 | + | -5.0
CCOC(=O)C1=C(CSc2nc3c(cc2C#N)CN(C)CC3)OC(N)=C(C#N)C1c1ccccc1 (configuration not stated) | -4.0 | 6.0 | -11.0 | -5.0 | 67.6* | 0.0
Cc1ccc(/C=C/C(=O)Nc2cccc3cccnc23)o1 | -2.0 | 6.0 | -3.0 | 1.0 | 78.0* | 8.0
O=C(Nc1ccccc1)Nc1n[nH]c2nnc(-c3ccccc3)c(-c3ccccc3)c12 | nt | nt | nt | nt | 4.4 | nt
O=C(O)/C=C/C(=O)Nc1ccc(N2CCOCC2)nc1N1CCOCC1 | nt | nt | nt | nt | 38.5* | nt
Cc1onc(-c2c(F)cccc2Cl)c1C(=O)N(Cc1ccccc1)C(C)C | nt | nt | nt | nt | 6.2 | nt
COc1ccc2c3c([nH]c2c1)C1CC2C(CC(O)C(OC)C2C(=O)O)CN1CC3 (configuration not stated) | nt | nt | nt | nt | 40.0* | nt
CCOC(=O)C1CCCN(C(=O)c2ccc(C(=O)c3ccccc3)cc2)C1 (configuration not stated) | nt | nt | nt | nt | 1.4 | nt
COc1ccc(CCNC(=O)c2cc(-c3ccccn3)nc3c(Cl)cccc23)cc1OC | 56.0* | 1.0 | 53.0* | 16.0 | 4.5 | 41.0*
OCCCc1nc2n(n1)C(c1cccs1)C=C(c1ccc(Br)cc1)N2 (configuration not stated) | 0.0 | -4.0 | 0.0 | 4.0 | 188.8* | 1.0
Cc1cccc(-n2c(SCC(=O)N3CCN(c4ccccn4)CC3)nnc2N2CCOCC2)c1 | nt | nt | nt | nt | -1.4 | nt
CCN(CC)c1ccc(NS(=O)(=O)c2ccc(-c3ccc(=O)[nH]n3)o2)c(C)c1 | nt | nt | nt | nt | 31.8* | nt
COc1ccc(NS(=O)(=O)c2cc(OC)ccc2OC)cc1 | nt | nt | nt | nt | 37.3* | nt
CCOc1ccc(N=C2NC(=O)S/C2=C\c2ccc(N(C)C)cc2)cc1 | 1.0 | 1.0 | 0.0 | 2.0 | 70.4* | 0.0
CCC(=O)N1CCN(CCN=CC2=C(O)CC(c3ccc(OC)cc3)CC2=O)CC1 (configuration not stated) | -6.0 | -5.0 | -4.0 | -5.0 | -2.3 | -4.0
N#CC1=C2SCC(O)(c3ccccc3)N2C(=O)CC1c1cccs1 (configuration not stated) | -11.0 | -20.0 | -10.0 | -2.0 | 35.7* | -12.0
CCN1C(=O)N(c2cccc3ccccc23)C(C)=CC1(C)C | 0.0 | 0.0 | -3.0 | 0.0 | -2.4 | -2.0
SMILES | Bim-Bcl-XL | Bfl-1 Bim block | Bim-Bcl-B | Bim-Bcl-W | BCLXL inh | Bim-Bcl-2
O=C1CN(C(=O)c2ccccc2F)C(c2ccccc2)c2cc(F)ccc2N1 (configuration not stated) | nt | nt | nt | nt | -0.3 | nt
CNC(=O)Cn1ncc2c(C)n(Cc3ccc(C)cc3)c(C)c2c1=O | -5.0 | 0.0 | -5.0 | -6.0 | 2.5 | -1.0
CCN(CC)c1ccc(NC2=C(Cl)C(=O)c3ccccc3C2=O)cc1 | -6.0 | 70.0* | -39.0 | 21.0 | 12.0 | 16.0
CN1CC=C2C(C#N)=C(N)C(C#N)(C#N)[C@H](c3ccoc3)[C@H]2C1 | -4.0 | 0.0 | -1.0 | 1.0 | 146.3* | 1.0
COc1ccc(OC)c(S(=O)(=O)Nc2ccc(F)cc2)c1 | 0.0 | 0.0 | 1.0 | -1.0 | 5.1 | 0.0
Cc1cc(C)c2c(c1)[C@@H]1C=CC[C@@H]1[C@H](c1ccc(S(=O)(=O)N3CCOCC3)cc1)N2 | 10.0 | 53.0* | 6.0 | 25.0 | 10.6 | 21.0
COc1ccc(C(=O)Nc2ccc(NC(C)=O)cc2)cc1S(=O)(=O)N1CCCC1 | nt | nt | nt | nt | 3.6 | nt
CCCSC1=N/C(=C\c2ccc([N+](=O)[O-])o2)C(=O)S1 | -4.0 | 6.0 | -29.0 | -2.0 | nt | 3.0
COc1ccc(CN2C(=NC(=O)c3ccccc3)SC3CS(=O)(=O)CC32)cc1 (configuration not stated) | nt | nt | nt | nt | 7.5 | nt
Cc1ccc(NNC(=O)c2ccc(Cl)cc2)nn1 | nt | nt | nt | nt | -1.8 | nt
